From PubChem BioAssay (Tox21)
Records with an inconclusive call do not appear. The source made the active and inactive calls. Unless noted, calls follow the shape of the dose curve; as a rule, active = well fitted curve in the direction sought with a large enough effect in the repeat runs; inconclusive = weak or mixed curves; inactive = flat fitted curve, though single readings scatter.

Legend:
[1] = qHTS assay to test for compound auto fluorescence at 535 nm (green) in HEK293 cells (AID 720680)
[2] = qHTS assay to test for compound auto fluorescence at 460 nm (blue) in HEK293 cell free culture (AID 720681); also: potency is read from the fitted curve at half-maximal effect
Summary of the method: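 Blue fluorescence (Ex 405/Em 460 nm, triamterene-equivalent) was read immediately after pin transfer of compound or DMSO into medium (DMEM, 10% FBS) without cells.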

[3] = qHTS assay to test for compound auto fluorescence at 535 nm (green) in HEK293 cell free culture (AID 720682)
Summary of the method: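 No cells present: wells hold DMEM supplemented with 10% FBS, into which compound or vehicle is pinned. Green emission is then recorded (485 nm excitation, 535 nm emission) and scaled to fluorescein.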

[4] = qHTS assay to test for compound auto fluorescence at 590 nm (red) in HEK293 cell free culture (AID 720683)
Summary of the method: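 Red-channel autofluorescence of compounds in culture medium (DMEM, 10% FBS), no cells, measured at 540/590 nm. Rose Bengal sodium is the reference fluorophore for equivalence.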

[5] = qHTS assay to test for compound auto fluorescence at 590 nm (red) in HepG2 cell free culture (AID 720684)
Summary of the method: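 No cells present: MEM + 10% FBS only. Compound pinned in, red label read (540/590 nm). Activity = fluorescence equivalent to Rose Bengal sodium.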

[6] = qHTS assay to test for compound auto fluorescence at 535 nm (green) in HepG2 cell free culture (AID 720686)
[7] = qHTS assay to test for compound auto fluorescence at 460 nm (blue) in HepG2 cells (AID 720687); also: potency is read from the fitted curve at half-maximal effect
Summary of the method: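 Blue-channel autofluorescence (Ex/Em 405/460 nm, triamterene-equivalent) was measured after 1 hr compound exposure at 37 C, 5% CO2. Cells were HepG2, plated overnight at 37 C in MEM plus 10% FBS.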

[8] = molecular target: Glucocorticoid receptor (Homo sapiens) (UniProt P04150); test: qHTS assay to identify small molecule agonists of the glucocorticoid receptor (GR) signaling pathway (AID 720691; active = well fitted activation curve with a large enough effect in the signal ratio in the repeat runs, not every such curve was filed as active; the % refers to the signal ratio; also: potency is read from the fitted curve at half-maximal effect); conditions: GR-bla HeLa, beta-lactamase reporter ratio, 18 h; activation: at 62.4 µM (top of the series)
Summary of the method: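 Measures GR pathway activation through a GRE-beta-lactamase reporter stably integrated in HeLa cells, with 18 h compound treatment at 37 C and fluorescence detection using a FRET substrate.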

[9] = molecular target: Glucocorticoid receptor (Homo sapiens) (UniProt P04150); test: qHTS assay to identify small molecule antagonists of the glucocorticoid receptor (GR) signaling pathway (AID 720692; active = well fitted inhibition curve with a large enough effect in the signal ratio in the repeat runs, not every such curve was filed as active; the % refers to the signal ratio; also: potency is read from the fitted curve at half-maximal effect)
Summary of the method: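 Tox21 10K library screened in concentration-response for blockade of dexamethasone (5 nM final)-induced GRE-bla reporter activity in HeLa cells; 18 h treatment, fluorescence read.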

[10] = qHTS assay to test for compound auto fluorescence at 460 nm (blue) in HepG2 cell free culture (AID 720685)
Summary of the method: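 Cell-free plates of MEM plus 10% FBS received 23 nL compound or DMSO vehicle; blue-channel (405/460 nm) intensity scored against triamterene as reference fluorophore.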
% is scaled to controls: 0 for no effect and ±100 for the full control effect; tags tell the direction and shape of the fitted curve or compound fluorescence and quenching.

Chain of Glucocorticoid receptor (Homo sapiens) (P04150 whole entry, looked up): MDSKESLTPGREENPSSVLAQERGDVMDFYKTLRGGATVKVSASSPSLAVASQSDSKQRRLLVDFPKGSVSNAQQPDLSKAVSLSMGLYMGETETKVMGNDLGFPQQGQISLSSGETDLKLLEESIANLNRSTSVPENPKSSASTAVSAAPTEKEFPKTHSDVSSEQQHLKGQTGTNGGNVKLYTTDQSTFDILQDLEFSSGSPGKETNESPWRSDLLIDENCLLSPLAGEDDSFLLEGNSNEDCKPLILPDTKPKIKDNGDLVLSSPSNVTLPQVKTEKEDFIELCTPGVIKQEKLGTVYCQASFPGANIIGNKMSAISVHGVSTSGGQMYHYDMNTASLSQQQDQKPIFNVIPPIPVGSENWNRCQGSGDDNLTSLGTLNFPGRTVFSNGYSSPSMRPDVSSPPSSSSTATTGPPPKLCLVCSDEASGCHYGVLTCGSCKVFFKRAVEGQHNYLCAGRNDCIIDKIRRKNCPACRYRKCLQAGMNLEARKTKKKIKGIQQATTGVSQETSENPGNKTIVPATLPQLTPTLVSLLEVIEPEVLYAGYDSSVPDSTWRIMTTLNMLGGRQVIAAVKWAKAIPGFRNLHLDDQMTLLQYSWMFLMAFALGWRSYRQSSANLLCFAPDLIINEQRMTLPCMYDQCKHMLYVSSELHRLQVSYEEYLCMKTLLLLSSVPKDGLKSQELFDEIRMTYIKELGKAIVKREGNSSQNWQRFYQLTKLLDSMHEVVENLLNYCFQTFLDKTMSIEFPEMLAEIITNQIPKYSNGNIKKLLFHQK

Nc1c(Cl)cc(Cl)cc1Cl
inactive: outcome [1] | Potency [2] | outcome [3] | Potency [4] | Potency [5] | Potency [6] | Potency [7] | Potency [8] | Potency [9]

O=C1CCCCCN1SSN1CCCCCC1=O
inactive: outcome [1] | Potency [2] | outcome [3] | Potency [4] | Potency [5] | Potency [6] | Potency [7]

O=c1[nH]sc2ccccc12
inactive: outcome [1] | Potency [2] | outcome [3] | Potency [4] | Potency [5] | Potency [6] | Potency [7]

COC(=O)C1=C(C)NC(C)=C(C(=O)OCC(C)C)C1c1ccccc1[N+](=O)[O-] (stereo not given)
active: Potency [9] 24.5 µM
inactive: outcome [1] | Potency [2] | outcome [3] | Potency [4] | Potency [5] | Potency [10] | Potency [6] | Potency [7]

CCCCCCCCOc1ccccc1C(=O)Nc1ccc(C(=O)OCC[N+](C)(CC)CC)cc1
inactive: outcome [1] | Potency [2] | outcome [3] | Potency [4] | Potency [5] | Potency [6] | Potency [7]

CCC(Cl)C(Cl)C(Cl)CC(Cl)C(Cl)C(C)Cl (stereo not given)
inactive: outcome [1] | Potency [2] | outcome [3] | Potency [4] | Potency [5] | Potency [6] | Potency [7] | Potency [8]

COc1cccc(N)c1
inactive: outcome [1] | Potency [2] | outcome [3] | Potency [4] | Potency [5] | Potency [6] | Potency [7] | Potency [8]

Oc1ccc(C2(c3ccc(O)cc3)CC3CC2C2CCCC32)cc1 (stereo not given)
active: Potency [9] 18.7 µM
inactive: outcome [1] | Potency [2] | outcome [3] | Potency [4] | Potency [5] | Potency [10] | Potency [6] | Potency [7]

Cc1ccc(O)c(C(C)(C)C)c1
inactive: outcome [1] | Potency [2] | outcome [3] | Potency [4] | Potency [5] | Potency [6] | Potency [7] | Potency [9]

O=c1cccccc1O
inactive: outcome [1] | Potency [2] | outcome [3] | Potency [4] | Potency [5] | Potency [6] | Potency [7] | Potency [8]

O=C(OCC1CO1)C1CCCCC1C(=O)OCC1CO1 (stereo not given)
inactive: outcome [1] | Potency [2] | outcome [3] | Potency [4] | Potency [5] | Potency [6] | Potency [7] | Potency [8]

OCc1c[nH]c2ccccc12
inactive: outcome [1] | Potency [2] | outcome [3] | Potency [4] | Potency [5] | Potency [6] | Potency [7]

CCOC(=O)O[C@]1(C(=O)OCCl)CC[C@H]2[C@@H]3CCC4=CC(=O)C=C[C@]4(C)[C@H]3[C@@H](O)C[C@@]21C
inactive: outcome [1] | Potency [2] | outcome [3] | Potency [4] | Potency [5] | Potency [6] | Potency [7]
active: Potency [8] 0.0756 µM

CCc1cc(Cc2cc(CC)c(N)c(CC)c2)cc(CC)c1N
active: Potency [9] 43.6 µM
inactive: outcome [1] | Potency [2] | outcome [3] | Potency [4] | Potency [5] | Potency [6] | Potency [7]

CCCCCCCCS(=O)C(C)Cc1ccc2c(c1)OCO2 (stereo not given)
inactive: outcome [1] | Potency [2] | outcome [3] | Potency [4] | Potency [5] | Potency [6] | Potency [7] | Potency [8]

CCOC(=O)O[C@H](C)OC(=O)c1ccc2c(c1)cc(C(=O)NC1CCN(C(C)C)CC1)n2Cc1cc(-c2ccc(Cl)s2)on1
inactive: outcome [1] | Potency [2] | outcome [3] | Potency [4] | Potency [10] | Potency [6] | Potency [7]

O=C(N/N=C/c1ccccc1O)c1ccncc1
inactive: outcome [1] | Potency [2] | outcome [3] | Potency [4] | Potency [5] | Potency [6]

[Cl][Bi]([Cl])([c]1ccccc1)([c]1ccccc1)[c]1ccccc1
inactive: outcome [1] | Potency [2] | outcome [3] | Potency [4] | Potency [10] | Potency [6] | Potency [7]

N=C1N=C(N)c2cc3ccccc3cc21
inactive: outcome [1] | outcome [3] | Potency [4] | Potency [5] | Potency [6]
active: Potency [2] 31.6 µM | Potency [7] 38.7 µM [fluorescent]

Cc1onc(-c2ccccc2Cl)c1C(=O)N[C@@H]1C(=O)N2[C@@H]1SC(C)(C)[C@@H]2C(=O)O
inactive: fluorescence, % of fluorescein [1] 0.0884% [at 18.6 µM] | fluorescence, % of fluorescent control [2] 0.0563% [at 18.6 µM] | activity change [3] 0.0013% [at 18.6 µM] | fluorescence, % of fluorescent control [4] 0.401% [at 18.6 µM] | fluorescence, % of Rose Bengal [5] -0.203% [at 18.6 µM] | fluorescence, % of fluorescein control [6] 0.101% [at 18.6 µM] | fluorescence, % of fluorescent control [7] 0.0164% [at 18.6 µM] | Potency [8]

CCC1OCC(COc2ccc(Oc3ccccc3)cc2)O1 (stereo not given)
inactive: outcome [1] | Potency [2] | outcome [3] | Potency [4] | Potency [5] | Potency [6] | Potency [7] | Potency [8]

O=C1c2ccccc2Cc2ccccc21
inactive: outcome [1] | Potency [2] | outcome [3] | Potency [4] | Potency [10] | Potency [6] | Potency [7]

CC(=O)OCC(C)OC(C)=O (stereo not given)
inactive: outcome [1] | Potency [2] | outcome [3] | Potency [4] | Potency [5] | Potency [6] | Potency [7]

COc1ccc(CN2CCN(C(c3ccc(F)cc3)c3ccc(F)cc3)CC2)c(OC)c1OC
active: Potency [8] 4.77 µM
inactive: outcome [1] | Potency [2] | outcome [3] | Potency [4] | Potency [5] | Potency [6] | Potency [7]

CCCCCCCC[P+](CCCCCCCC)(CCCCCCCC)CCCCCCCC
inactive: outcome [1] | Potency [2] | outcome [3] | Potency [4] | Potency [5] | Potency [6] | Potency [7]

CCCCCCCCCCCCCCCC[N+](C)(C)CCN(Cc1ccc(OC)cc1)c1ncccn1
inactive: fluorescence, % of fluorescein [1] -0.0029% [at 18.6 µM] | fluorescence, % of fluorescent control [2] -0.0676% [at 18.6 µM] | activity change [3] -0.0015% [at 18.6 µM] | fluorescence, % of fluorescent control [4] -0.016% [at 18.6 µM] | fluorescence, % of Rose Bengal [5] 0.665% [at 18.6 µM] | fluorescence, % of fluorescein control [6] -0.0114% [at 18.6 µM] | fluorescence, % of fluorescent control [7] 0.0553% [at 18.6 µM] | Potency [8] | Potency [9]
